Source: PubChem BioAssay AID1159580 (chemical genetic matrix, 2015)
Several values for one entry are separate records, joined by “and”; a condition that tells them apart may be missing. Identical values can stand only once. Among all 5,500 compounds or so, about 2,000 (36%) were called active. Inconclusive results (about 18%) are left out. Cut-off read from the data, not from the text of the source: active = normalized growth mostly below about 0.91 (no sharp cut-off); inconclusive = no clear call, values can overlap the other calls; inactive = mostly above about 0.92. The list shows a part of the results.

Assay: chemical genetic growth profiling, strain panel (AID 1159580);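 note: tested at 20 µM; growth read once vehicle control cultures reached saturation at 30 °C; 1 = growth at the plate median or of vehicle wells; lower values mean less growth of the strain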
Details: S. cerevisiae deletion strains, growth OD

Measured: normalized growth

CC1=CC(=O)C2C(C)(C)CCC[C@]2(C)[C@@]1(O)CCc1ccoc1 (some centres not stated)
inactive: locus YAL021C, strain ccr4, active compounds read low 0.986 | locus YAL026C, strain drs2, active compounds read low 1 | locus YAL030W, strain snc1, active compounds read low 0.984 | locus YBL061C, strain skt5, active compounds read low 1.02 | locus YBR009C, strain hhf1, active compounds read low 0.999 | locus YBR021W, strain FUR4, active compounds read low 1.04 | locus YBR023C, strain chs3, active compounds read low 0.982 | locus YBR171W, strain sec66, active compounds read low 0.984 | locus YBR229C, strain ROT2, active compounds read low 1.01 | locus YBR231C, strain swc5, active compounds read low 1.03 | locus YBR279W, strain paf1, active compounds read low 0.975 | locus YCL011C, strain gbp2, active compounds read low 0.996 | locus YCL016C, strain dcc1, active compounds read low 0.989 | locus YCL029C, strain bik1, active compounds read low 0.997 | locus YCL061C, strain MRC1, active compounds read low 1 | locus YCL069W, strain vba3, active compounds read low 1.01 | locus YCR088W, strain abp1, active compounds read low 0.992 | locus YDL005C, strain med2, active compounds read low 0.988 | locus YDL035C, strain GPR1, active compounds read low 1.03 | locus YDL040C, strain nat1, active compounds read low 0.998 | locus YDL074C, strain BRE1, active compounds read low 0.995 | locus YDL101C, strain DUN1, active compounds read low 0.998 | locus YDL185W, strain tfp1, active compounds read low 0.955 | locus YDL192W, strain arf1, active compounds read low 0.998 | locus YDR001C, strain nth1, active compounds read low 1.01 | locus YDR069C, strain doa4, active compounds read low 0.994 | locus YDR101C, strain arx1, active compounds read low 1.01 | locus YDR150W, strain NUM1, active compounds read low 0.988 | locus YDR159W, strain sac3, active compounds read low 1.02 | locus YDR162C, strain NBP2, active compounds read low 1 | locus YDR195W, strain ref2 1.08 | locus YDR297W, strain sur2, active compounds read low 0.991 | locus YDR318W, strain mcm21, active compounds read low 0.997 | locus YDR334W, strain swr1, active compounds read low 1.01 | locus YDR335W, strain msn5, active compounds read low 0.958 | locus YDR388W, active compounds read low 0.999 | locus YDR502C, strain sam2, active compounds read low 0.98 | locus YEL003W, strain gim4, active compounds read low 1.02 | locus YEL037C, strain rad23, active compounds read low 1 | locus YEL061C, strain CIN8 (second series), active compounds read low 0.995 | locus YEL061C, strain CIN8, active compounds read low 1 | locus YER015W, strain faa2, active compounds read low 0.99 | locus YER016W, strain bim1, active compounds read low 0.994 | locus YER110C, active compounds read low 0.987 | locus YER111C, strain swi4, active compounds read low 0.999 | locus YER155C, strain BEM2 (second series), active compounds read low 1.03 | locus YER155C, strain BEM2, active compounds read low 0.989 | locus YER167W, strain BCK2, active compounds read low 0.989 | locus YFR010W, strain ubp6, active compounds read low 1.04 | locus YGL078C, strain dbp3, active compounds read low 0.966 | locus YGL086W, strain mad1, active compounds read low 0.995 | locus YGL167C, strain pmr1, active compounds read low 0.987 | locus YGL173C, strain kem1, active compounds read low 1.01 | locus YGL227W, strain vid30, active compounds read low 0.991 | locus YGL240W, strain doc1, active compounds read low 1.01 | locus YGL248W, strain PDE1, active compounds read low 1.03 | locus YGL253W, strain hxk2, active compounds read low 1.03 | locus YGR078C, strain PAC10, active compounds read low 1.01 | locus YGR135W, strain pre9, active compounds read low 0.941 | locus YGR252W, strain gcn5, active compounds read low 1.08 | locus YHR013C, strain ard1, active compounds read low 0.98 | locus YHR027C, strain rpn1, active compounds read low 0.99 | locus YHR030C, strain SLT2, active compounds read low 1.05 | locus YHR079C, strain IRE1 (second series), active compounds read low 0.972 | locus YHR079C, strain IRE1, active compounds read low 1.04 | locus YHR094C, strain hxt1, active compounds read low 0.973 | locus YHR129C, strain ARP1, active compounds read low 0.989 | locus YHR142W, strain chs7, active compounds read low 0.96 | locus YHR200W, strain rpn10, active compounds read low 1 | locus YIL066C, strain RNR3, active compounds read low 0.998 | locus YIL073C, strain SPO22, active compounds read low 1.02 | locus YIL125W, strain kgd1, active compounds read low 0.98 | locus YIR030C, strain dcg1, active compounds read low 0.976 | locus YJL092W, strain hpr5, active compounds read low 1 | locus YJL095W, strain BCK1 (second series), active compounds read low 0.995 | locus YJL095W, strain BCK1, active compounds read low 1.02 and 1.03 | locus YJL115W, strain asf1, active compounds read low 0.982 | locus YJL129C, strain trk1, active compounds read low 0.945 | locus YJL134W, strain LCB3, active compounds read low 0.99 | locus YJL154C, strain vps35, active compounds read low 1 | locus YJL164C, strain tpk1, active compounds read low 0.955 | locus YJL166W, strain qcr8, active compounds read low 0.995 | locus YJL168C, strain set2, active compounds read low 0.983 | locus YJL187C, strain SWE1 (second series), active compounds read low 1 | locus YJL187C, strain SWE1, active compounds read low 0.992 | locus YJR043C, strain POL32, active compounds read low 1.08 | locus YJR066W, strain TOR1, active compounds read low 0.973 | locus YJR075W, strain HOC1, active compounds read low 0.994 | locus YKL009W, strain mrt4, active compounds read low 0.981 | locus YKL068W, active compounds read low 0.968 | locus YKL085W, strain MDH1 (second series), active compounds read low 0.974 | locus YKL085W, strain MDH1, active compounds read low 0.974 | locus YKL160W, strain elf1, active compounds read low 0.975 | locus YKL190W, strain CNB1, active compounds read low 0.986 | locus YKR001C, strain vps1, active compounds read low 1.04 | locus YKR026C, strain gcn3, active compounds read low 1 | locus YKR091W, strain srl3, active compounds read low 0.991 | locus YLL001W, strain dnm1, active compounds read low 0.964 | locus YLL026W, active compounds read low 0.994 | locus YLL041C, strain sdh2, active compounds read low 0.999 | locus YLR027C, strain aat2, active compounds read low 0.984 | locus YLR039C, strain RIC1, active compounds read low 1 | locus YLR058C, strain SHM2, active compounds read low 1.02 | locus YLR102C, strain apc9, active compounds read low 0.979 | locus YLR113W, strain HOG1, active compounds read low 1.02 | locus YLR221C, strain rsa3, active compounds read low 1.02 | locus YLR258W, strain gsy2, active compounds read low 0.996 | locus YLR268W, strain sec22, active compounds read low 1 | locus YLR320W, strain mms22, active compounds read low 1 | locus YLR342W, strain FKS1, active compounds read low 0.99 | locus YLR357W, strain rsc2, active compounds read low 1.04 | locus YLR370C, strain arc18, active compounds read low 0.996 | locus YLR371W, strain rom2, active compounds read low 0.983 | locus YLR384C, strain iki3, active compounds read low 0.982 | locus YLR418C, strain cdc73, active compounds read low 0.995 | locus YML016C, strain PPZ1, active compounds read low 0.998 | locus YML032C, strain rad52, active compounds read low 0.983 | locus YML120C, strain ndi1, active compounds read low 0.954 | locus YML124C, strain tub3, active compounds read low 0.993 | locus YMR058W, strain fet3, active compounds read low 1 | locus YMR078C, strain ctf18, active compounds read low 0.974 | locus YMR125W, strain sto1, active compounds read low 0.959 | locus YMR129W, active compounds read low 0.981 | locus YMR205C, strain PFK2, active compounds read low 0.922 | locus YMR223W, strain ubp8, active compounds read low 0.972 | locus YMR231W, strain pep5, active compounds read low 0.998 | locus YMR307W, strain GAS1, active compounds read low 1.13 | locus YNL067W, strain RPL9B, active compounds read low 1 | locus YNL183C, strain NPR1, active compounds read low 0.975 | locus YNL209W, strain ssb2, active compounds read low 0.987 | locus YNL233W, strain BNI4, active compounds read low 1.03 | locus YNL248C, strain rpa49, active compounds read low 0.998 | locus YNL250W, strain rad50, active compounds read low 0.927 | locus YNL271C, strain bni1, active compounds read low 0.955 | locus YNL298W, strain CLA4, active compounds read low 0.996 | locus YNL307C, strain MCK1, active compounds read low 0.986 | locus YNL322C, strain KRE1 (second series), active compounds read low 0.998 | locus YNR049C, strain mso1, active compounds read low 1 | locus YNR052C, strain pop2, active compounds read low 0.979 | locus YOL006C, strain TOP1, active compounds read low 1.15 | locus YOL012C, strain htz1 1.06 | locus YOL147C, strain pex11, active compounds read low 0.976 | locus YOR001W, strain rrp6, active compounds read low 1.06 | locus YOR061W, strain CKA2, active compounds read low 0.993 | locus YOR069W, strain VPS5, active compounds read low 0.99 | locus YOR070C, strain gyp1, active compounds read low 0.99 | locus YOR080W, strain dia2, active compounds read low 1 | locus YOR083W, strain WHI5, active compounds read low 1.01 | locus YOR106W, strain vam3, active compounds read low 1 | locus YOR136W, strain idh2, active compounds read low 0.986 | locus YOR144C, strain elg1, active compounds read low 0.986 | locus YOR184W, strain ser1, active compounds read low 1.01 | locus YOR231W, strain MKK1, active compounds read low 1.03 | locus YOR265W, strain rbl2, active compounds read low 1.02 | locus YOR270C, strain vph1, active compounds read low 0.862 | locus YOR290C, strain snf2, active compounds read low 0.959 | locus YOR316C, strain cot1, active compounds read low 0.993 | locus YPL051W, strain arl3, active compounds read low 0.959 | locus YPL078C, strain atp4, active compounds read low 0.966 | locus YPL106C, strain sse1, active compounds read low 1.02 | locus YPL240C, strain hsp82, active compounds read low 1 | locus YPL241C, strain CIN2, active compounds read low 0.985 | locus YPL256C, strain CLN2, active compounds read low 1.01 | locus YPR119W, strain clb2, active compounds read low 0.969 | locus YPR141C, strain kar3, active compounds read low 0.962 | locus YPR163C, strain tif3, active compounds read low 0.977 | locus YPR167C, strain met16, active compounds read low 0.972 | strain wtn01, active compounds read low 1.01
active: locus YDR137W, strain rgp1, active compounds read low 0.825 | locus YDR392W, strain spt3, active compounds read low 0.628 | locus YLR262C, strain YPT6 (second series), active compounds read low 0.835 | locus YNL071W, strain lat1, active compounds read low 0.902
